D2 ag-1: activates the human D2 dopamine receptor; activation, % at 2 µM; 340,000 compounds, 0.53% hits; P14416; HEK293 T-REx D2 cells, calcium flux agonist mode;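 active = activation over 3 SD above normal in the single-dose calcium agonist read, cut at about 30% in these data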
Target sequence (P14416 whole entry, looked up): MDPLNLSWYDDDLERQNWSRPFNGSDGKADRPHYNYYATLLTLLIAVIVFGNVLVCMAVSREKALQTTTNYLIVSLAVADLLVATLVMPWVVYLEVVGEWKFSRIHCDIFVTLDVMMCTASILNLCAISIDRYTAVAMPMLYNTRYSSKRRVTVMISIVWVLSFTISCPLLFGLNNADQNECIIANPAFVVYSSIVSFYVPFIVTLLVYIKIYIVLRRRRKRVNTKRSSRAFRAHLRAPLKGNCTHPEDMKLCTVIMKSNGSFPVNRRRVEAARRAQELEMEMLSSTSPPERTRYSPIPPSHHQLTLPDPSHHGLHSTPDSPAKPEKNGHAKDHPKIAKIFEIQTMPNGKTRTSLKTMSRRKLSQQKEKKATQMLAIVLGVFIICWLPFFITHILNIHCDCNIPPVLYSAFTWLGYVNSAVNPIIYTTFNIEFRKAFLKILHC
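Tetracycline-induced HEK293 T-REx cells with force-coupled D2 receptor, plated overnight at 30 C, loaded with no-wash calcium dye. After a 10 s baseline, compound was pin-added and calcium flux read kinetically for 180 s; calcium rises flagged agonists.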
D2 ag-2: agonists of human D2 dopamine receptor (beta-arrestin). 360,000 compounds, 0.084% hits. activation, % (concentration not given with the values). P14416. AID 624465. DiscoveRx PathHunter D2 beta-arrestin, luminescence, 90 min; 100% = 57 uM dopamine signal; in the data active = activation above about 40%; inconclusive = between about 15% and that limit
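Agonist mode: compounds alone added to overnight-plated D2 PathHunter cells for 90 min at 37 C, with 57 uM final dopamine (EC100) defining full response. Beta-arrestin recruitment detected by chemiluminescent reagent, read after 1 h at ambient temperature.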
D2 PAM-1: positive allosteric modulators of human D2 dopamine receptor; HEK293 T-REx D2, calcium flux, EC20 dopamine potentiation; AID 485347; P14416; 340,000 compounds, 0.34% hits; potentiation, % at 10 µM;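 active = potentiation over 3 SD above the plate norm, cut at about 30% in these data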
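Tetracycline-induced HEK293 T-REx cells force-coupled to calcium signalling expressed D2; compounds were pin-added after a 10 s baseline, read kinetically 180 s, then an EC20 dopamine challenge followed with a further 180 s calcium read.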
D2 PAM-2: positive allosteric modulators of human D2 dopamine receptor. DiscoveRx D2 beta-arrestin cells, luminescence, 90 min; 100% = 57 uM dopamine signal. potentiation, % (concentration not given with the values). 360,000 compounds, 0.23% hits; in the data active = potentiation above about 50%; inconclusive = mostly about 30% to 49%
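D2 cells co-treated with compound plus 50 nM dopamine (EC20) for 90 min at 37 deg C to detect potentiation. Beta-arrestin recruitment was read as enzyme-fragment luminescence after 1 h at ambient temperature. Full response was set by 57 uM dopamine.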
D2 antag: antagonists of human D2 dopamine receptor; 340,000 compounds, 2% hits; HEK293 TREx D2 cells, calcium flux, dopamine EC80; inhibition, % at 10 µM; P14416; in the data active = inhibition above about 30%; inactive = below that, where a call was filed
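Tetracycline-induced HEK293 T-REx cells expressing D2 force-coupled to calcium signalling were dye-loaded, exposed to compound for 180 s, then challenged with an EC80 of dopamine; calcium flux was followed kinetically for a further 180 s.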
Each line names hits and unclear results; the compound was inactive in the other large screens. This is a sample that favours compounds with a hit; in the whole collection about 2.4% have one here.

O=C(NCC(c1ccco1)N1CCN(c2ccccc2F)CC1)C(=O)NC1CCCC1 (stereo unspecified)	none
Cc1ccc2c(c1)C1(C(=O)N2C)N2CC3(C)CN1CC(C)(C2)C3=O (stereo unspecified)	D2 PAM-1 33
CCOC(=O)C1CCN(C(=S)NC2CCCC2)CC1	D2 antag 34
COC(=O)Nc1cc([N+](=O)[O-])ccc1OC	none
CCN1C(=O)C(Cc2nc3ccccc3c(=O)n2-c2ccccc2)c2cc(Br)ccc21 (stereo unspecified)	none (no result: D2 ag-1, D2 ag-2, D2 PAM-2, D2 antag)
C=CCSc1nnc2c(n1)OC(c1cccnc1)N(C(C)=O)c1ccccc1-2 (stereo unspecified)	none
COc1ccccc1NC(=O)C(C)OC(=O)C1CC(=O)N(c2ccc3c(c2)OCCO3)C1 (stereo unspecified)	D2 PAM-2 63
C=CCn1c(SCC(=O)Nc2ccc(OC)cc2)nc2c([nH]c3ccccc32)c1=O	D2 antag 33
CNC(=S)NC1CC2CCCC(C1)N2Cc1ccco1 (stereo unspecified)	none
COc1ccc(OC)c(CNC(=O)C(C)n2c(C)c3cnn(-c4ccccc4)c(=O)c3c2C)c1 (stereo unspecified)	none (no result: D2 ag-2, D2 PAM-2, D2 antag)
CCOc1ccc(-n2c(=O)c3c(C)c(C)sc3n(CC(=O)N3CCC(C)CC3)c2=O)cc1	none (no result: D2 ag-2, D2 PAM-2, D2 antag)
O=C1NC(c2ccc(-c3ccccc3[N+](=O)[O-])o2)C(C(=O)c2ccc(F)cc2)C(O)(C(F)(F)F)N1 (stereo unspecified)	D2 ag-2 inconclusive, D2 PAM-2 58
O=C(c1ccccc1)c1ccc(Cn2cc(CCCO)nn2)cc1	none
COc1ccc(CCNC(=O)COc2ccc(S(=O)(=O)NC3CCCCC3)cc2Cl)cc1	D2 PAM-1 34
CC1Cc2ccccc2N1C(=O)CN1CCN(Cc2ccccc2)CC1 (stereo unspecified)	D2 antag 41
NC(=O)C1CCN(C(=O)NC2CC(=O)N(c3ccc4c(c3)OCCO4)C2)CC1 (stereo unspecified)	D2 antag 45.6
COCc1nnc(NC(C)=O)s1	D2 antag 32
CCCc1cc(=O)oc2cc(C)cc(OCC(=O)NC(Cc3c[nH]c4ccc(O)cc34)C(=O)O)c12 (stereo unspecified)	none
CCn1c(=O)c(C(C)=O)nc2ccccc21	D2 antag 33
CC1=C(C)CC(C(=O)Nc2nc(-c3ccc(C)cc3C)c(C)s2)C(C(=O)O)C1 (stereo unspecified)	D2 PAM-2 60
O=C(CSCc1cccc(Br)c1)N/N=C/c1ccc2c(c1)OCO2	D2 antag 33
O=C(Nc1nc2ccc(S(=O)(=O)N3CCCC3)cc2s1)c1cccs1	none
CCOc1ccc(NC(=O)CN2CCSc3ccc(S(=O)(=O)N4CCCC4)cc32)cc1	none (no result: D2 ag-2, D2 PAM-2, D2 antag)
COc1ccc2c(C)c(CCC(=O)NCc3ccccc3OC)c(=O)oc2c1	none (no result: D2 ag-2, D2 PAM-2, D2 antag)
COc1ccccc1C(=O)Nc1ccnn1C1CCN(Cc2cn(C)c3ccccc23)CC1	D2 antag 62
O=C(N/N=C/c1cccs1)c1c[nH]c2ccccc12	D2 antag 32.7
CC(C)CCCN1CCN=C1Nc1ccccc1	D2 antag 39
CC1(C)CC(N(Cc2cccs2)C(=O)c2ccco2)CCO1 (stereo unspecified)	D2 PAM-1 33
Cc1cc(C)cc(NC(=O)Cn2c(=O)n(C(C)C)c(=O)c3oc4ccccc4c32)c1	none (no result: D2 ag-2, D2 PAM-2, D2 antag)
O=C(c1nc2ccccn2c1CNCCCn1ncc2ccccc21)N1CCOCC1	none
Cc1ccc(C(=O)N/N=C\c2ccc(-c3ccc(Cl)cc3)o2)cn1	D2 PAM-1 30
COc1ccc(CCNC(=S)NCCc2ccc(OC)c(OC)c2)cc1OC	none
CCC(Sc1nccn1C)C(=O)Nc1ccc(Cl)cn1 (stereo unspecified)	none
Cc1ccc(S(=O)(=O)N2CCN(CC(=O)Nc3ccccc3Cl)CC2)cc1	D2 antag 39.7
COc1ccccc1C(=O)N1CCN(Cc2cc(=O)oc3cc(C)ccc23)CC1	none (no result: D2 ag-2, D2 PAM-2, D2 antag)
Brc1ccccc1OCCCN1CCOCC1	none
COc1ccc(CCNC(=O)C2CC(=O)N(C3CCCCCCC3)C2)cc1OC (stereo unspecified)	D2 antag 92.7
COc1cc(C(O)P(=O)(OCC(C)C)OCC(C)C)cc(OC)c1OC (stereo unspecified)	none
CN1CCN(C2=Cc3ccccc3Sc3cc(F)c(Cl)cc32)CC1	D2 antag 73.5
CC1=NN(c2cccc(F)c2)C(=O)/C1=C/c1ccc(N(C)C)cc1	D2 antag 31.6
Cc1ccc(-c2c(C(=O)NCCc3ccccc3)oc(=O)c3ccccc23)cc1	none (no result: D2 ag-2, D2 PAM-2, D2 antag)
O=c1c2cc(N3CCOCC3)ccc2[nH]c(=S)n1CCN1CCCC1	none
Cc1noc(C)c1C(=O)OCC(=O)NC1CC1	none
CCOC(=O)N1CCN(C(=O)CN2C(=O)COc3ccc(C)cc32)CC1	D2 antag 37.5
CCN(Cc1ccccc1)C1CCN(Cc2ccc(SC)cc2)CC1	none (no result: D2 ag-1, D2 PAM-1, D2 antag)
CC(=O)Nc1ccc(S(=O)(=O)NC2(C(F)(F)F)NC(=O)N(C3CCCC3)C2=O)cc1 (stereo unspecified)	D2 PAM-1 33
Cc1cc(N)nc(SCC(=O)N2C(C)CCCC2C)n1 (stereo unspecified)	D2 PAM-1 33.9
CCOc1ccc(C(=O)Nc2ccc3oc(-c4cccc5ccccc45)nc3c2)cc1	none (no result: D2 ag-2, D2 PAM-2, D2 antag)
CC1CCN(CCCCOc2ccccc2F)CC1	D2 antag 81.5
COc1cc(OC)c(NC(=O)C(c2ccccc2)N2Cc3ccccc3C2=O)cc1Cl (stereo unspecified)	none (no result: D2 ag-2, D2 PAM-2, D2 antag)
CN(C(=O)Nc1ccccc1)C1CCCc2ccccc21 (stereo unspecified)	D2 antag 30
CC(C)(C)C(=O)OCc1cc(=O)n2nc(C3CCCCC3)sc2n1	none (no result: D2 ag-2, D2 PAM-2, D2 antag)
COc1ccc(Cn2ccnc2SCC(=O)Nc2cc(C(F)(F)F)ccc2Cl)cc1	none (no result: D2 ag-2, D2 PAM-2, D2 antag)
Cc1ccc(C(=O)COC(=O)C2CC(=O)N(c3nc(-c4ccccc4)cs3)C2)cc1 (stereo unspecified)	D2 antag 34.1
CCCN1CCc2c(sc(NC(=O)c3ccc(S(=O)(=O)N(C)c4ccccc4)cc3)c2C(N)=O)C1	D2 ag-1 78
CC(C)NC(=O)CCC(=O)N1Cc2ccccc2Oc2ncccc21	none (no result: D2 ag-1, D2 ag-2, D2 PAM-2, D2 antag)
Cc1cc2nc(CCN(C(=S)NCC(C)C)C3CCCC3)[nH]c2cc1C	none
COc1ccc(CNC(=O)CCCN2C(=O)CCn3nc(-c4cn(C)c5ccccc45)cc32)cc1	none (no result: D2 ag-2, D2 PAM-2, D2 antag)
Cc1cc(N2CCOCC2)nc2ccc(NC(=O)CCC(=O)N3CCN(c4ccccc4)CC3)cc12	D2 PAM-1 31
Cc1ccccc1Nc1nnc(-c2ccc(C)c(S(=O)(=O)N3CCCCC3)c2)c2ccccc12	none (no result: D2 ag-2, D2 PAM-1, D2 PAM-2, D2 antag)
C/C(=N\OC(=O)c1ccccc1F)c1nccs1	D2 PAM-1 41
Cc1cccc(C(=O)NCCC(=O)N2CCc3ccccc3C2)c1	D2 antag 32
O=C(O)Cn1cc(/C=N/NC(=O)c2cc3cc(Br)ccc3o2)c2ccccc21	none

Bioassay records deposited in PubChem BioAssay by National Center for Advancing Translational Sciences (NCATS).
